Results reported in PubChem BioAssay (NCATS).
Results filed as inconclusive are left out. Unmarked numbers belong to inactive results. Active and inactive are the calls of the source. Calls come from the whole dose curve; as a rule, active = well fitted inhibition curve with a large enough effect; inconclusive = small, poorly fitted or top-dose-only effect; inactive = flat fitted curve, though single readings scatter.

These molecules were tested against Glutathione peroxidase 1 (Homo sapiens) (UniProt P07203) (assay: Primary qHTS Assay for Inhibitors of Recombinant Selenoprotein Glutathione Peroxidase 1 (GPX1) (AID 1845191; note: nearly all actives have a fitted effect of over 65% in size)). Conditions: recombinant GPX1, GR-coupled NADPH fluorescence, 15 min; series mostly up to 48.8 µM; activity, negative = inhibition: at the top concentration.
Method in brief: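 GR-coupled assay: compounds preincubated 30 min at room temperature with GPX1, then reaction started with CHP; final 10 nM GPX1, 1 mM GSH, 0.5 mM CHP, 0.5 mM NADPH, 100 nM GR, 0.01% BSA, pH 7.5 Tris buffer. NADPH fluorescence (340/450 nm) read at 0 and 15 min.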
% is set by controls: 0 for no effect and ±100 for the full control effect.

Chain of Glutathione peroxidase 1 (Homo sapiens) (P07203 whole entry, looked up): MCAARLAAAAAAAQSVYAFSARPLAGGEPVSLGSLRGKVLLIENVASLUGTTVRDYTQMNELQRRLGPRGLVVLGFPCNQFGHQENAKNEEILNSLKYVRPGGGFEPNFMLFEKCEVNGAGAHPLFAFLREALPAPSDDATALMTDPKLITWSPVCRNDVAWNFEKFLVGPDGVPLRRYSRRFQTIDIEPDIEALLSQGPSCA

| SMILES | activity, negative = inhibition | outcome | Potency |
| --- | --- | --- | --- |
| CO[C@H]1C[C@@H]2CC[C@@H](C)[C@@](O)(O2)C(=O)C(=O)N2CCCC[C@H]2C(=O)O[C@H]([C@H](C)C[C@@H]2CC[C@H](n3cnnn3)[C@H](OC)C2)CC(=O)[C@H](C)/C=C(\C)[C@@H](O)[C@@H](OC)C(=O)[C@H](C)C[C@H](C)/C=C/C=C/C=C/1C | -12.3% [at 27.7 µM] | – | – |
| C=C1C(=O)OC2C1C(O)CC1(C)C(O)CCC(C=O)C21 (centres undefined) | -7.09% | – | – |
| C=C1C(=O)O[C@@H]2C[C@H](C)[C@@]3(O)C=C(C(C)=O)[C@]4(CC3C[C@H]12)C(=O)O[C@H]1C[C@@H](C)C(CCC(C)=O)=CC[C@H]14 (some centres undefined) | – | inactive [at 27.7 µM] | – |
| COc1c(/C=C/C(C)(C)O)ccc2c1C(=O)OCc1cc(C)cc(O)c1O2 | – | inactive [at 27.7 µM] | – |
| CC(C)(C)NC(=O)[C@@H](c1cccnc1)N(C(=O)c1ccco1)c1ccc(C(C)(C)C)cc1 | -26% | – | – |
| C=CC1C(OC2OC(CO)C(O)C(O)C2O)OC=C(C(=O)OC)C1CC(=O)OCC1C(C)C(O)CC1C(CO)COC(=O)CC1C(C(=O)O)=COC(OC2OC(CO)C(O)C(O)C2O)/C1=C\C (centres undefined) | -5.71% [at 15.3 µM] | – | – |
| C[C@@H]1O[C@@H](O[C@H]2[C@H](OC(=O)[C@]34CCC(C)(C)C[C@H]3C3=CCC5[C@@]6(C)C[C@H](O)[C@H](O[C@@H]7O[C@H](CO)[C@@H](O)[C@H](O)[C@H]7O)[C@@](C)(CO)C6[C@H](O)C[C@@]5(C)[C@]3(C)C[C@H]4O)OC[C@H](O)[C@@H]2O)[C@H](O)[C@H](O)[C@H]1O[C@@H]1OC[C@@H](O)[C@H](O[C@H]2OC[C@](O)(CO)[C@H]2O)[C@H]1O (some centres undefined) | – | inactive [at 9.52 µM] | – |
| CC(=O)O[C@@H](CO[C@@H]1O[C@H](CO)[C@H](O)[C@H](O)[C@H]1O)[C@]1(C)C=C2CC[C@@H]3C(C)(C)[C@@H](O)CC[C@@]3(C)[C@@H]2CC1 | -10.8% [at 27.7 µM] | – | – |
| O=C1C=CC(O)(/C=C/C(=O)OC[C@H]2O[C@@H](Oc3ccc(O)cc3)[C@H](O)[C@@H](O)[C@@H]2O)C=C1 | -5.71% [at 27.7 µM] | – | – |
| C=C1[C@H](OC(C)=O)[C@H]2[C@@H](OC(C)=O)[C@](C)(OC(C)=O)C[C@]2(OC(C)=O)C(=O)[C@H](C)/C=C/C(C)(C)C(=O)[C@H](OC(=O)C(C)C)[C@H]1OC(C)=O | -7.91% [at 15.3 µM] | – | – |
| COc1ccc([C@@]2(O)c3c(ccc(CC=C(C)C)c3O)NC(=O)[C@@H]2OC)cc1 | – | inactive [at 27.7 µM] | – |
| CC(C)[N+]1(C)C2CCC1CC(OC(=O)C(CO)c1ccccc1)C2 (centres undefined) | -13.7% | – | – |
| C=C1CC[C@H]2[C@@](C)(CCC(O)[C@@]2(C)CO)[C@@H]1CCC1=CCOC1=O (some centres undefined) | – | inactive [at 27.7 µM] | – |
| CC(C)N(CCCCOCC(=O)NS(C)(=O)=O)c1cnc(-c2ccccc2)c(-c2ccccc2)n1 | – | – | inactive |
| O=S(=O)(Nc1ccccn1)c1ccc(N=Cc2c(O)[nH]c3ccc4ncsc4c23)cc1 | – | inactive [at 9.52 µM] | – |
| C/C1=C\CCC2=C[C@@H](OC2=O)c2c(C)coc2C1 | -18.6% | – | – |
| C=CC(C)(O)CC/C=C(\C)C(=O)OC1C(O)C(CO)OC(OC(=O)C23CCC(C)(C)CC2C2=CCC4C5(C)CCC(OC6OC(COC7OCC(OC(C)=O)C(O)C7OC7OC(COC(C)=O)C(O)C(O)C7O)C(O)C(O)C6O)C(C)(C)C5CCC4(C)C2(C)C(O)C3O)C1OC1OCC(OC2OCC(O)C(OC3OCC(O)C(O)C3O)C2O)C(O)C1O (centres undefined) | – | inactive [at 9.52 µM] | – |
| CC(=O)OC1C(O)CC2(C)C(CCC(C)C23Cc2c(O)cc(CO)c(C=O)c2O3)C1(C)C (centres undefined) | -29.8% [at 27.7 µM] | – | – |
| COc1cc2ncnc(Nc3cccc(Cl)c3F)c2cc1OC(=O)N1CCN(C)C[C@H]1C | – | inactive | – |
| O=C(Nc1ccccc1-c1cn2c(CN3CCNCC3)csc2n1)c1ccc2ccccc2n1 | -16% | – | – |

| SMILES | activity, negative = inhibition | outcome | Potency |
| --- | --- | --- | --- |
| N[C@H]1Cc2ccccc2N(O)C1=O | 3.67% | – | – |
| C=C1CCC2C(C)(C)CCC[C@]2(C)[C@H]1C/C=C(\CO)C(=O)C(=O)O (some centres undefined) | -15.5% [at 27.7 µM] | – | – |
| CC(=O)O[C@@H]1[C@H](O[C@@H]2O[C@@H](CO)[C@H](O)[C@H]2O)[C@@H](O[C@@H]2O[C@@H](C)[C@H](O[C@@H]3OC[C@@H](O)[C@H](O)[C@H]3O)[C@@H](O)[C@H]2O)[C@H](OC(=O)[C@]23CCC(C)(C)C[C@H]2C2=CCC4[C@@]5(C)CC[C@H](O[C@@H]6O[C@H](C(=O)O)[C@@H](O)[C@H](O)[C@H]6O[C@@H]6O[C@H](CO)[C@H](O)[C@H](O)[C@H]6O)[C@@](C)(C=O)C5CC[C@@]4(C)[C@]2(C)CC3)O[C@@H]1C (some centres undefined) | -3.42% [at 9.52 µM] | – | – |
| CC(C)=CCCC1(C)C=Cc2c(c(C)cc3c2[nH]c2ccccc23)O1 (centres undefined) | -2.37% [at 27.7 µM] | – | – |
| C/C=C/C=C/C(O)=C1\C(=O)[C@]2(C)C3C(C(=O)CC/C=C/C)=C(O)C4(C)C1[C@]1(C)O[C@@]4(O)[C@@]3(C)O[C@@]12O | – | inactive [at 27.7 µM] | – |
| Cc1c(F)cc(C(=O)NC2CC2)cc1-c1c(F)cn2c(C(C)(C)C)nnc2c1F | – | inactive | – |
| COC(=O)[C@H](O)[C@H]1C(C)(C)[C@H](OC(=O)C(C)C)[C@@]2(O)C(=O)[C@]1(C)C1CC[C@]3(C)C(CC(=O)O[C@H]3c3ccoc3)[C@]13O[C@@H]32 (some centres undefined) | 4.83% [at 15.3 µM] | – | – |
| Cc1cc(Nc2nc(NC(C)c3ncc(F)cn3)ncc2Cl)n[nH]1 (centres undefined) | – | inactive | – |
| CC(C)c1cc2c(c(O)c1O)[C@@]13CCCC(C)(C)[C@@H]1[C@H](OC3=O)C2=O | -20.7% [at 27.7 µM] | – | – |
| CC(=O)O[C@@H]1c2c3c(cc(O)c2C(=O)O[C@@H]1C)O[C@@]1(C)[C@@H](O)C[C@H]2C(C)(C)C(=O)C=C[C@]2(C)[C@@H]1C3 | -7.73% [at 27.7 µM] | – | – |
| CO[C@H]1C[C@@H]2CC[C@@H](C)[C@@](O)(O2)C(=O)C(=O)N2CCCC[C@H]2C(=O)O[C@H]([C@H](C)C[C@H]2CC[C@@H](OP(C)(C)=O)[C@H](OC)C2)CC(=O)[C@H](C)/C=C(\C)[C@@H](O)[C@@H](OC)C(=O)[C@H](C)C[C@H](C)/C=C/C=C/C=C/1C | -4.77% [at 27.7 µM] | – | – |
| CC(=O)O[C@@H]1[C@H](O)[C@@H](O[C@@H]2O[C@@H](C)[C@H](O[C@@H]3OC[C@@H](O)[C@H](O[C@@H]4OC[C@@H](O)[C@H](O)[C@H]4O)[C@H]3O)[C@@H](O[C@@H]3O[C@H](CO)[C@@H](O)[C@H](O)[C@H]3O)[C@H]2O)[C@H](OC(=O)[C@]23CCC(C)(C)C[C@H]2C2=CCC4[C@@]5(C)CC[C@H](O[C@@H]6O[C@H](C(=O)O)[C@@H](O)[C@H](O[C@@H]7OC[C@@H](O)[C@H](O)[C@H]7O)[C@H]6O[C@@H]6O[C@H](CO)[C@H](O)[C@H](O)[C@H]6O)[C@@](C)(C=O)C5CC[C@@]4(C)[C@]2(C)CC3)O[C@@H]1C (some centres undefined) | -4.56% [at 9.52 µM] | – | – |
| O=C(O)COCCN1CCN([C@H](c2ccccc2)c2ccc(Cl)cc2)CC1 | -11.9% | – | – |
| CN1C2CCC1CC(OC(=O)[C@H](CO)c1ccccc1)C2 (some centres undefined) | -2.88% | – | – |
| C=C1C(=O)O[C@@H]2C/C(C)=C\C(=O)/C=C(\C)[C@@H](OC(=O)/C(C)=C\C)[C@H](O)[C@@H]12 | -25.2% [at 27.7 µM] | – | – |
| C/C=C/C=C/C=C/C(=O)OC1C=C(C=O)C(O)(C(=O)O)C2(C)CCCC(C)(C)C12 (centres undefined) | -8.88% [at 27.7 µM] | – | – |
| NC(=O)c1csc(C2OC(CO)C(O)C2O)n1 (centres undefined) | – | inactive | – |
| O=C(NCC(O)CO)c1ccncc1Nc1ccc(I)cc1F (centres undefined) | -7.7% | – | – |
| COc1ccc(C2COc3cc(O)ccc3C2)c(O)c1 (centres undefined) | – | inactive | – |
